# Pf growth 96h – Primary qHTS for delayed death inhibitors of the malarial parasite plastid, 96 hour incubation | P. falciparum luciferase reporter growth, 96 h | Potency, µM (top dose mostly 28.7 µM), for inactives: top-dose activity change, negative = inhibition, most hits filed as inhibitors | 320,000 compounds, 6.9% hits; further: potency means the concentration at half of the fitted maximal effect; on the % scale 0 is the no-effect control and ±100 the full control effect
#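 P. falciparum expressing integrated firefly luciferase, in erythrocytes at 2% hematocrit, 0.05% parasitemia, incubated with compounds 96 h at 37 C, 5% CO2. Growth inhibition read as loss of luminescence; two-generation exposure targets delayed-death apicoplast inhibitors.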
# SARS PLP yeast – qHTS of Yeast-based Assay for SARS-CoV PLP | S. cerevisiae expressing SARS-CoV PLpro, growth rescue | 330,000 compounds, 0.19% hits | Potency, µM (titrated, usually from 32.9 µM), inactives show at the top dose activity, positive = growth rescue, most hits filed as activators; calls by dose curve; further: potency means the concentration at half of the fitted maximal effect; 0% is about no effect; nearly all actives have a fitted effect of over 55% in size
# NS1 inh – qHTS Assay for Inhibitors of Influenza NS1 Protein Function. Potency, µM (top dose mostly 46.1 µM), inactives show at the highest dose activity, positive = more growth. 270,000 compounds, 0.4% hits. AID 2326, 2010; calls by dose curve; further: potency means the concentration at half of the fitted maximal effect; actives are rising curves; nearly all actives have a fitted effect of over 50% in size
#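 Recovery from NS1-induced slow growth read by OD600 in budding yeast switched to galactose assay medium (pH 6.0, -URA) at 1:100 dilution. Compound 23 nl per well; the matching strain lacking NS1 serves as control.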
# CHX counter – Cycloheximide Counterscreen for Small Molecule Inhibitors of Shiga Toxin. max response, %. AID 2314, 2010. cell reporter, cycloheximide protein synthesis inhibition counterscreen. 300,000 compounds, 12% hits; in the data active means max response mostly above about 13%, no sharp cut-off; inactive means mostly below about 14%; further: read at 38.3 µM for the half of the compounds with a filed dose; 0% is about no effect
# Pf growth 48h – Primary qHTS for delayed death inhibitors of the malarial parasite plastid, 48 hour incubation. P. falciparum luciferase growth in erythrocytes, 48 h. Potency, µM (titrated, usually from 28.7 µM), inactives show at the top dose activity change, negative = inhibition, most hits filed as inhibitors. 310,000 compounds, 5.9% hits; further: potency means the concentration at half of the fitted maximal effect; on the % scale 0 is the no-effect control and ±100 the full control effect
#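 First compound was added to culture medium, then infected red cells at 0.1% parasitemia and 2% hematocrit (final). After incubation at 37 C under 5% CO2, luciferase detection reagent was dispensed and light output recorded.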
# Shiga inhibitor – A qHTS for Small Molecule Inhibitors of Shiga Toxin | Vero cells, Shiga toxin protein synthesis inhibition reporter | 290,000 compounds, 9.2% hits | inhibition, % at 38.7 µM | AID 2315, 2010; in the data active means inhibition mostly above about 28%, no sharp cut-off; inactive means mostly below about 43%; further: 0% is about no effect
# * = called active by the depositor; ? = inconclusive; . = no result given; [ ] = dose if it differs, or a comment. In the library only some 21% were active in any assay of this set; here they are far more common. Unless noted, the call rests on the fitted dose curve; in most records, active means well fitted inhibition curve with a large enough effect; inconclusive means small, poorly fitted or top-dose-only effect, or another doubt; inactive means no such curve, though single readings can be large or run the other way.
SMILES,Pf growth 96h,SARS PLP yeast,NS1 inh,CHX counter,Pf growth 48h,Shiga inhibitor
O=C(NNC(=O)C1CC=CCC1C(=O)O)c1ccc(Cl)cc1 (stereo unspecified),109%,6%,.,3,9%,-5
O=C(NNC(=O)c1cc([N+](=O)[O-])ccc1Cl)c1cccnc1,?,-4%,-13%,-1,-5%,-3
Cn1nccc1C(=O)NC1CCCc2c1cnn2-c1cc(F)cc(F)c1 (stereo unspecified),-5%,1%,-3%,32*,?,54*
COc1cc2c(cc1OC)CN(Cc1cc(=O)oc3c(C)c(C)ccc13)CC2,13µM*,7%,6%,2,-27%,16
Cc1cc(N2CC(C)OC(C)C2)nc2ccccc12 (stereo unspecified),9%,-5%,-5%,-4,93%,15
c1ccc(-c2nnc(-c3ccccc3)nn2)cc1,?,-1%,-3%,51*,?,91*
CCOC(=O)c1c(C)oc2c1c(C(c1cccnc1)N1CCCCC1)c(O)c1ccccc12 (stereo unspecified),.,-25%,-9%,57*,?,95*
CC(=O)N1CCN(C2=NC(=O)/C(=C\c3cccs3)S2)CC1,-16%,0%,5%,5,-23%,-7
CC(C)(C)c1ccc(NC(=O)COC(=O)CCN2C(=O)c3cccc([N+](=O)[O-])c3C2=O)cc1,0%,-4%,1%,18*,33%,7
O=C(Nc1nc2c(s1)CCCC2)c1cc(-c2ccncc2)nc2ccccc12,0%,-7%,9%,2,0%,-2
COc1ccc(C(=O)NCC(=O)N2CCN(c3ncccn3)CC2)cc1OC,?,2%,.,.,?,.
CC(=O)Nc1ccc(NC(=S)NC(=O)c2oc3ccccc3c2C)cc1,45%,0%,11%,-3,-6%,-5
CCOc1ccc(S(=O)(=O)N2CN(c3cccc(C(C)=O)c3)c3nc4ccccc4nc32)cc1,.,2%,.,.,.,.
COC(=O)Cc1csc(Nc2ccccc2)n1,?,-11%,-4%,31*,8%,97*
COc1ccc2c3n(nc2c1)CCN=C3c1cc(Cl)c(N)c(Cl)c1,?,-14%,.,.,13µM*,.
CCCNC(=O)C1CC(c2cccc(F)c2)=NO1 (stereo unspecified),78%,-3%,3%,1,58%,4
COc1ccc(-c2cc3c(=O)n(CC(=O)NCCCN4CCC(N5CCCCC5)CC4)nc(C)n3n2)cc1,8.3µM*,0%,-4%,0,?,4
Cc1cc(C)cc(OCC(=O)Nc2ccc3c(c2)OCO3)c1,?,-1%,-3%,16,22%,16
Cc1ccc(OCc2nnc(SCC(=O)N3C(C)CCCC3C)o2)cc1 (stereo unspecified),-3%,0%,-9%,-6,5%,9
Cc1cc(C(=O)C[N+]2(C)CCOCC2)c(C)n1-c1ccc(Br)cc1,?,2%,.,-1,?,-7
CC1CCN(CCCOc2ccc(Cl)cc2Br)CC1,?,-4%,.,26*,-15%,73*
CCCN(CCC)c1nc(N)c(C#N)c(CC#N)c1C#N,13µM*,5%,11%,4,.,3
Nc1c(C(=O)Nc2ccc(Cl)cc2)oc2ccccc12,300%,-9%,-65%,55*,.,175*
CN(C)/C=C/C(=O)c1cc(N2CCOCC2)ccc1[N+](=O)[O-],0%,0%,.,-3,24%,15
COc1ccc(OC)c(-c2cc(C(=O)NCCN3CCOCC3)no2)c1,?,6%,-6%,-4,27%,-15
C#CCOCCOCCOCCNc1nc(N2CCN(C(=O)CCCCCCCCCCNC(=O)[C@H]([C@@H](C)CC)n3cc(CCCCCN)nn3)CC2)nc(N2CCN(C(=O)CCCCCCCCCCNC(=O)[C@H](CO)n3cc(CCCCCN)nn3)CC2)n1,?,-2%,.,.,13µM*,.
Cc1nn(-c2ccccc2)c2[nH]c(=O)c(CNc3ccc4c(c3)OCCO4)cc12,0%[5.75 µM],4%,-6%,42*,48%,113*
O=C1CCCCC/C1=N/Nc1ccc(OCc2ccccc2)cc1,47%,-1%,-5%,12*,11%,28

# Screening results from PubChem.
